Screening data from PubChem BioAssay.
aSyn 5UTR act: Activators working through SNCA 5'UTR binding (MLPCN); alpha-synuclein 5'UTR reporter, activators screen; activity score, % (tested at 7.5 µM), hits read low; 7.1% of 300,000 active; in the data active means activity score below about -60%
Numbers without * were called inactive. A selection follows.

SMILES | aSyn 5UTR act
Clc1ccc(-c2nsc(N3CCOCC3)n2)c(Cl)c1 | -125.7*
Nc1nc(-c2ccc3c(c2)OCCO3)cs1 | -86.1*
c1ccc2c(c1)oc1c(NCC3CCCO3)ncnc12 (stereo not drawn) | -178.5*
O=C(Nc1ccccc1O)c1ccc(NS(=O)(=O)c2cccc3cccnc23)cc1 | -604.6*
CCSc1nc(-c2ccccc2)nc(C(Cl)Cl)n1 | 123.0
CCN(c1ccccc1)S(=O)(=O)c1ccc(Oc2ccc(-n3ccnc3)cc2)nc1 | 103.1
O=C(NC1CCCCCC1)c1ccc(N2CCCC2=O)cc1 | -100.6*
CC(C)CCNC(=S)Nc1ccc(Br)cc1 | -69.2*
O=C(Nc1ccc(N2CCOCC2)c(Cl)c1)c1cc2ccccc2o1 | -203.7*
CN(C)c1ccc(/C=N/NC(=O)c2ccc3c(c2)OCO3)cc1 | -103.6*
COc1ccc(-n2c(SC(C)C(=O)Nc3ncc(Cl)cc3Cl)nc3ccccc32)cc1 (stereo not drawn) | 76.6
Cc1ccc(S(=O)(=O)CC(=O)c2ccc3c(c2)OCCO3)cc1 | -69.7*
COc1ccc(Nc2cc(C)c3ccc(O)cc3n2)cc1 | -138.5*
CCN(C(=O)COC(=O)/C=C/c1cnc2ccccc2n1)c1ccccc1 | -64.7*
Cn1cc(Cl)c(C(=O)OCC(=O)Nc2nc(-c3ccc(Br)cc3)cs2)n1 | -109.9*
O=C(CCCc1cccs1)Nc1ccc2c(c1)OCO2 | -182.0*
O=C(NC(c1ccccc1)c1cc(Cl)c2cccnc2c1O)c1cccnc1 (stereo not drawn) | 99.7
O=C(Nc1ccccc1)Nc1nnc(-c2ccccc2)o1 | -63.3*
Cc1c(/C=C/C(=O)c2ccccc2O)cnn1C | -227.4*
O=c1c2ccccc2oc2cc(C#Cc3ccccn3)ccc12 | -66.7*
O=C(Nc1ncc(Cc2ccccc2Cl)s1)C1CCCO1 (stereo not drawn) | -89.3*
O=C(Cc1ccc(Cl)cc1)Nc1ncc([N+](=O)[O-])s1 | -131.1*
Cc1ccc(-c2noc(CNc3ccccc3)n2)cc1 | -77.8*
N#Cc1c(N2CCOCC2)nsc1-c1ccccc1 | -67.7*
Cc1n[nH]c(C)c1CCOc1ccc(C(C)C)cc1 | -83.8*
SMILES | aSyn 5UTR act
CCc1ccc(NC(=O)Nc2cccs2)cc1 | -169.4*
CCC(C)(C)C1CCC(=NNC(=S)Nc2ccccc2)CC1 (stereo not drawn) | -124.3*
Cc1ncc(/C=C2\C(=O)Nc3ccccc32)[nH]1 | -104.2*
Nc1c2c(nc3sc4c(c13)CCCC4)CCCCCC2 | -82.1*
COc1ccc(-c2ccc(-c3noc(-c4ccco4)n3)c(OC)n2)cc1 | -125.7*
c1ccc(CSCc2cn3ccccc3n2)cc1 | -135.1*
Cc1nnc(-c2ccccc2)c(=O)n1/N=C/c1c(O)ccc2ccccc12 | 83.1
O=C(NNC(=O)c1ccccc1O)c1cc2ccccc2o1 | -86.0*
Nc1ccccc1-c1nc2ccccc2s1 | -239.6*
O=C(NCc1ccco1)/C(=C/c1ccc(C(F)(F)F)cc1)c1nc2ccccc2[nH]1 | -93.6*
Cc1ccc(OCc2ccc(C(=O)Nc3nc4ccccc4n3Cc3ccccc3)o2)c([N+](=O)[O-])c1 | 61.1
CCc1nnc(NC(=O)CSc2nc(-c3ccc(OC)cc3)ns2)s1 | -84.1*
COc1ccccc1CC(=O)Nc1nc(-c2ccc(F)c(F)c2)cs1 | -82.6*
Cc1ccc2nc(N/N=C/c3ccco3)cc(C)c2c1 | -185.5*
COc1cc(C(=S)N2CCCC2)ccc1OS(=O)(=O)c1ccc(NC(C)=O)cc1 | -64.2*
CN(C)CCCN(C(=O)c1sc2ccccc2c1Cl)c1nc2ccc(F)cc2s1 | -98.8*
Cc1nc(-c2ccc(Cl)cc2)sc1C1(C)CC(c2ccccc2)=NO1 (stereo not drawn) | -134.2*
Cc1cccc(N/N=C/c2ccccc2O)c1 | -182.0*
O=C(N/N=C/c1cccc(F)c1)c1c(O)c2c([nH]c1=O)CCCC2 | -137.2*
COc1ccc(/C=N/NC(=O)c2cnccn2)cc1O | -62.9*
CC1CCCN(c2ccc([N+](=O)[O-])cc2C(=O)c2ccccc2)C1 (stereo not drawn) | 84.1
O=C(CCC1CCCCC1)Nc1nccs1 | -61.7*
Cc1ccc(-c2nnc(-c3cccc(NC(=O)c4cccs4)c3)o2)cc1 | -94.0*
CC(=O)Nc1ccc(/C=C/c2ccc3c([N+](=O)[O-])cccc3n2)cc1 | -163.7*
NS(=O)(=O)c1ccc(N/C=C\C(=O)c2ccc(F)cc2)cc1 | -118.4*
SMILES | aSyn 5UTR act
O=C(Nc1nc2ccc(F)cc2s1)C1CCN(S(=O)(=O)c2cc([N+](=O)[O-])ccc2Cl)CC1 | -197.2*
Cc1ccc(-c2csc(NC(=O)c3ccno3)n2)cc1 | -128.1*
Cc1[nH]n(-c2ccccc2)c(=O)c1N=Nc1ccc(F)cc1 | -80.6*
C=CCC1(CC=C)CCCN1C(=O)C1CCC(=O)N(CCc2ccc(OC)cc2)C1 (stereo not drawn) | -209.6*
CC(C)=CC(=O)Nc1nnc(C(C)C)s1 | -119.4*
S=C(NCCc1ccccc1)Nc1ccc(Br)cc1 | -126.4*
Oc1c(C=C2N=c3ccccc3=N2)sc(=S)n1-c1ccc(F)cc1 | -64.6*
COC(=O)c1ccc(COc2ccc(C)c(C)c2)o1 | -198.4*
CCc1nnc(NC(=O)CSc2ccc(-c3ccc(C)cc3)nn2)s1 | -69.6*
Cc1cc(C(=O)N/N=C/c2cc(Br)cc(Br)c2OC(=O)c2ccccc2)n[nH]1 | 89.3
CCOc1ccc(C(=O)Nc2ccc3nc(N4CCN(CC)CC4)cc(C)c3c2)cc1 | 66.5
CCOC(=O)COc1cccc2c(=O)n(CC(=O)NCc3ccc(F)cc3)ccc12 | 75.2
Nc1ccccc1NC(=O)c1ccccc1 | -154.1*
Cc1ccc(NCC(=O)c2ccc([N+](=O)[O-])cc2)cc1 | -114.8*
O=C(COC(=O)c1ccccc1NCc1ccco1)Nc1ccc2c(c1)OCO2 | -66.5*
CC1(C)Oc2cc3oc(-c4cc(O)cc(O)c4)cc3cc2CC1O (stereo not drawn) | 97.0
Cc1c(C(=O)OC2CCCC2C)[nH]c2c1C(=O)CCC2 (stereo not drawn) | -91.7*
Cc1ccc(C(=O)NCCCc2ccccc2)c(C)c1 | -129.3*
CC(/C=N/N1CCN(c2ccccn2)CC1)=C\c1ccccc1 | -133.7*
O=C(Nc1ccc(Br)cc1Cl)c1cnccn1 | -69.8*
Cc1cccc(-n2cnc(C(=O)NC3CCCCCC3)c2)n1 | -100.9*
COCCn1c(C)cc(/C=C2/NC(=O)N(c3cccc(Cl)c3)C2=O)c1C | -133.2*
COc1ccccc1NC(NC(=O)c1ccco1)C(=O)c1ccccc1 (stereo not drawn) | -85.1*
CCN1CCc2nc(NC(=O)c3ccc4c(c3)OCCO4)sc2C1 | -82.9*
O=C(Nc1ccc2c(c1)oc1ccccc12)c1ccncc1 | -207.4*
SMILES | aSyn 5UTR act
COCCN=c1scc(-c2cccs2)n1/N=C/c1ccc(O)c(O)c1O | 66.9
O=C(Nc1cc(C(F)(F)F)ccc1N1CCOCC1)c1ccc2ccccc2n1 | -80.2*
O=C1N(c2ccccc2)C[C@@H]2C[C@@H](c3cc4ccccc4o3)N3CCC[C@@]123 | -594.1*
CCN(c1ccccc1)S(=O)(=O)c1ccc(C(=O)Nc2ccccn2)cc1 | -76.3*
C/C(CC(=O)Nc1ccc(Cl)c(C(F)(F)F)c1)=N\NC(=O)c1ccccc1O | -82.1*
CCCNC(=O)c1cccc(COc2ccccc2OC)c1 | -106.9*
Cc1ccc(OCc2ccc(C(=O)Nc3nccs3)o2)cc1C | -110.2*
O=C(Nc1ccc(Cl)cc1)c1ccc(OCC2CCCO2)cc1 (stereo not drawn) | -201.9*
C=CCSc1nnc(-c2cc3c(s2)-c2ccccc2CC3)o1 | -104.2*
Cc1ccccc1C(=O)Nc1ccc(Br)cn1 | -76.5*
CCOc1cccc2sc(NC(=O)c3ccc(Br)s3)nc12 | -81.2*
Cc1nn(-c2ccccc2)c(C)c1C(=O)Oc1ccccc1 | -115.3*
CN(C)CCCN(C(=O)c1ccc2c(c1)CCCC2)c1nc2ccc(Cl)cc2s1 | -69.8*
COc1ccc(N2CCN(C(=O)CSc3ncccc3-c3nc4ccccc4[nH]3)CC2)cc1 | -114.1*
